Laboratory results reported in PubChem BioAssay AID1159580 (chemical genetic matrix, 2015).
Several values for one entry are separate records, joined by “and”; a condition that tells them apart may be missing. Equal values may be shown once. The campaign covered roughly 5,500 compounds. About 2,000 (36%) were called active. Roughly 18% stayed inconclusive and do not appear here. No stated cut-off is given here; in the data, active means normalized growth mostly below about 0.91 (no sharp cut-off); inconclusive means no clear call, values can overlap the other calls; inactive means mostly above about 0.92. Some of the results follow.

Assay: chemical genetic growth profiling, strain panel (AID 1159580);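 further: tested at 20 µM; growth read once vehicle control cultures reached saturation at 30 °C; 1 = growth at the plate median or of vehicle wells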
Conditions: S. cerevisiae deletion strains, growth OD

Measured: normalized growth

N=c1ccn2c(n1)O[C@@H]1C2O[C@H](CO)[C@H]1O (stereo not given in full)
inactive: locus YAL021C, strain ccr4, stronger effect = lower value 1.02 | locus YAL026C, strain drs2, stronger effect = lower value 0.981 | locus YAL030W, strain snc1, stronger effect = lower value 0.987 | locus YBL061C, strain skt5, stronger effect = lower value 0.985 | locus YBR009C, strain hhf1, stronger effect = lower value 0.965 | locus YBR021W, strain FUR4, stronger effect = lower value 1.01 | locus YBR023C, strain chs3, stronger effect = lower value 0.99 | locus YBR171W, strain sec66, stronger effect = lower value 0.988 | locus YBR229C, strain ROT2, stronger effect = lower value 1 | locus YBR231C, strain swc5, stronger effect = lower value 0.98 | locus YBR279W, strain paf1, stronger effect = lower value 0.992 | locus YCL011C, strain gbp2, stronger effect = lower value 0.984 | locus YCL016C, strain dcc1, stronger effect = lower value 0.983 | locus YCL029C, strain bik1, stronger effect = lower value 1.01 | locus YCL061C, strain MRC1, stronger effect = lower value 0.988 | locus YCL069W, strain vba3, stronger effect = lower value 0.991 | locus YCR088W, strain abp1, stronger effect = lower value 0.993 | locus YDL005C, strain med2, stronger effect = lower value 0.992 | locus YDL035C, strain GPR1, stronger effect = lower value 1.01 | locus YDL040C, strain nat1, stronger effect = lower value 0.979 | locus YDL074C, strain BRE1, stronger effect = lower value 1.02 | locus YDL101C, strain DUN1, stronger effect = lower value 1.01 | locus YDL185W, strain tfp1, stronger effect = lower value 1.01 | locus YDL192W, strain arf1, stronger effect = lower value 1.01 | locus YDR001C, strain nth1, stronger effect = lower value 0.982 | locus YDR069C, strain doa4, stronger effect = lower value 0.962 | locus YDR101C, strain arx1, stronger effect = lower value 0.987 | locus YDR137W, strain rgp1, stronger effect = lower value 0.982 | locus YDR159W, strain sac3, stronger effect = lower value 0.939 | locus YDR162C, strain NBP2, stronger effect = lower value 1.01 | locus YDR195W, strain ref2 0.91 | locus YDR297W, strain sur2, stronger effect = lower value 0.996 | locus YDR318W, strain mcm21, stronger effect = lower value 1 | locus YDR334W, strain swr1, stronger effect = lower value 0.985 | locus YDR335W, strain msn5, stronger effect = lower value 0.979 | locus YDR388W, stronger effect = lower value 1.01 | locus YDR392W, strain spt3, stronger effect = lower value 0.83 | locus YDR502C, strain sam2, stronger effect = lower value 1.03 | locus YEL003W, strain gim4, stronger effect = lower value 0.984 | locus YEL037C, strain rad23, stronger effect = lower value 0.991 | locus YEL061C, strain CIN8 (second series), stronger effect = lower value 0.984 | locus YEL061C, strain CIN8, stronger effect = lower value 1.01 | locus YER015W, strain faa2, stronger effect = lower value 0.985 | locus YER016W, strain bim1, stronger effect = lower value 0.982 | locus YER110C, stronger effect = lower value 1.01 | locus YER111C, strain swi4, stronger effect = lower value 0.974 | locus YER155C, strain BEM2 (second series), stronger effect = lower value 0.949 | locus YER155C, strain BEM2, stronger effect = lower value 1 | locus YER167W, strain BCK2, stronger effect = lower value 1.01 | locus YFR010W, strain ubp6, stronger effect = lower value 0.975 | locus YGL078C, strain dbp3, stronger effect = lower value 1.01 | locus YGL086W, strain mad1, stronger effect = lower value 1.01 | locus YGL167C, strain pmr1, stronger effect = lower value 0.984 | locus YGL173C, strain kem1, stronger effect = lower value 0.981 | locus YGL227W, strain vid30, stronger effect = lower value 0.984 | locus YGL240W, strain doc1, stronger effect = lower value 0.959 | locus YGL248W, strain PDE1, stronger effect = lower value 1.01 | locus YGL253W, strain hxk2, stronger effect = lower value 0.981 | locus YGR078C, strain PAC10, stronger effect = lower value 1.01 | locus YGR135W, strain pre9, stronger effect = lower value 1.03 | locus YGR252W, strain gcn5, stronger effect = lower value 0.988 | locus YHR013C, strain ard1, stronger effect = lower value 0.939 | locus YHR027C, strain rpn1, stronger effect = lower value 0.989 | locus YHR030C, strain SLT2, stronger effect = lower value 1.01 and 0.988 | locus YHR079C, strain IRE1 (second series), stronger effect = lower value 1 | locus YHR079C, strain IRE1, stronger effect = lower value 0.985 | locus YHR094C, strain hxt1, stronger effect = lower value 1.01 | locus YHR129C, strain ARP1, stronger effect = lower value 0.997 | locus YHR142W, strain chs7, stronger effect = lower value 1.04 | locus YHR200W, strain rpn10, stronger effect = lower value 1.01 | locus YIL066C, strain RNR3, stronger effect = lower value 1.01 | locus YIL073C, strain SPO22, stronger effect = lower value 1.04 | locus YIL125W, strain kgd1, stronger effect = lower value 1 | locus YIR030C, strain dcg1, stronger effect = lower value 1.02 | locus YJL092W, strain hpr5, stronger effect = lower value 0.982 | locus YJL095W, strain BCK1 (second series), stronger effect = lower value 0.99 | locus YJL095W, strain BCK1, stronger effect = lower value 1.04 and 0.994 | locus YJL115W, strain asf1, stronger effect = lower value 1 | locus YJL129C, strain trk1, stronger effect = lower value 0.999 | locus YJL134W, strain LCB3, stronger effect = lower value 1.01 | locus YJL154C, strain vps35, stronger effect = lower value 0.988 | locus YJL164C, strain tpk1, stronger effect = lower value 1.01 | locus YJL166W, strain qcr8, stronger effect = lower value 0.99 | locus YJL168C, strain set2, stronger effect = lower value 1.01 | locus YJL187C, strain SWE1 (second series), stronger effect = lower value 1.02 | locus YJL187C, strain SWE1, stronger effect = lower value 0.984 | locus YJR043C, strain POL32, stronger effect = lower value 1.01 | locus YJR066W, strain TOR1, stronger effect = lower value 0.908 | locus YKL009W, strain mrt4, stronger effect = lower value 1.02 | locus YKL068W, stronger effect = lower value 1.01 | locus YKL085W, strain MDH1 (second series), stronger effect = lower value 1.02 | locus YKL085W, strain MDH1, stronger effect = lower value 1.02 | locus YKL160W, strain elf1, stronger effect = lower value 1.02 | locus YKL190W, strain CNB1, stronger effect = lower value 1.01 | locus YKR001C, strain vps1, stronger effect = lower value 1 | locus YKR026C, strain gcn3, stronger effect = lower value 0.989 | locus YKR091W, strain srl3, stronger effect = lower value 0.99 | locus YLL001W, strain dnm1, stronger effect = lower value 0.982 | locus YLL026W, stronger effect = lower value 0.987 | locus YLL041C, strain sdh2, stronger effect = lower value 0.992 | locus YLR027C, strain aat2, stronger effect = lower value 0.985 | locus YLR039C, strain RIC1, stronger effect = lower value 1 | locus YLR058C, strain SHM2, stronger effect = lower value 1.01 | locus YLR102C, strain apc9, stronger effect = lower value 1.01 | locus YLR113W, strain HOG1, stronger effect = lower value 0.989 | locus YLR221C, strain rsa3, stronger effect = lower value 1.01 | locus YLR258W, strain gsy2, stronger effect = lower value 0.984 | locus YLR262C, strain YPT6 (second series), stronger effect = lower value 1.01 | locus YLR262C, strain YPT6, stronger effect = lower value 1.02 | locus YLR268W, strain sec22, stronger effect = lower value 1 | locus YLR320W, strain mms22, stronger effect = lower value 0.971 | locus YLR330W, strain CHS5, stronger effect = lower value 1 | locus YLR342W, strain FKS1 (second series), stronger effect = lower value 1.01 | locus YLR342W, strain FKS1, stronger effect = lower value 0.985 | locus YLR357W, strain rsc2, stronger effect = lower value 0.95 | locus YLR370C, strain arc18, stronger effect = lower value 0.991 | locus YLR371W, strain rom2, stronger effect = lower value 1.01 | locus YLR384C, strain iki3, stronger effect = lower value 0.997 | locus YLR418C, strain cdc73, stronger effect = lower value 1.01 | locus YML016C, strain PPZ1, stronger effect = lower value 1.01 | locus YML032C, strain rad52, stronger effect = lower value 1 | locus YML120C, strain ndi1, stronger effect = lower value 1.01 | locus YML124C, strain tub3, stronger effect = lower value 1.01 | locus YMR058W, strain fet3, stronger effect = lower value 0.992 | locus YMR078C, strain ctf18, stronger effect = lower value 1.01 | locus YMR125W, strain sto1, stronger effect = lower value 0.951 | locus YMR129W, stronger effect = lower value 0.997 | locus YMR205C, strain PFK2, stronger effect = lower value 0.957 | locus YMR223W, strain ubp8, stronger effect = lower value 1.02 | locus YMR231W, strain pep5, stronger effect = lower value 0.991 | locus YMR307W, strain GAS1, stronger effect = lower value 1.02 | locus YNL067W, strain RPL9B, stronger effect = lower value 1.03 | locus YNL071W, strain lat1, stronger effect = lower value 0.994 | locus YNL153C, strain GIM3, stronger effect = lower value 1.02 | locus YNL183C, strain NPR1, stronger effect = lower value 0.941 | locus YNL209W, strain ssb2, stronger effect = lower value 1 | locus YNL233W, strain BNI4, stronger effect = lower value 1.01 | locus YNL248C, strain rpa49, stronger effect = lower value 1.01 | locus YNL250W, strain rad50, stronger effect = lower value 1 | locus YNL271C, strain bni1, stronger effect = lower value 1.02 | locus YNL298W, strain CLA4, stronger effect = lower value 1.01 | locus YNL307C, strain MCK1, stronger effect = lower value 1.01 | locus YNL322C, strain KRE1 (second series), stronger effect = lower value 1 | locus YNR049C, strain mso1, stronger effect = lower value 0.986 | locus YNR052C, strain pop2, stronger effect = lower value 1.02 | locus YOL006C, strain TOP1, stronger effect = lower value 1.09 | locus YOL012C, strain htz1 1.21 | locus YOL147C, strain pex11, stronger effect = lower value 1.01 | locus YOR001W, strain rrp6, stronger effect = lower value 1.01 | locus YOR061W, strain CKA2, stronger effect = lower value 1.01 | locus YOR069W, strain VPS5, stronger effect = lower value 1.01 | locus YOR070C, strain gyp1, stronger effect = lower value 0.995 | locus YOR080W, strain dia2, stronger effect = lower value 0.965 | locus YOR083W, strain WHI5, stronger effect = lower value 1.03 | locus YOR106W, strain vam3, stronger effect = lower value 1.02 | locus YOR136W, strain idh2, stronger effect = lower value 1.01 | locus YOR144C, strain elg1, stronger effect = lower value 1 | locus YOR184W, strain ser1, stronger effect = lower value 1.01 | locus YOR231W, strain MKK1, stronger effect = lower value 0.999 | locus YOR265W, strain rbl2, stronger effect = lower value 0.99 | locus YOR270C, strain vph1, stronger effect = lower value 0.983 | locus YOR290C, strain snf2, stronger effect = lower value 0.974 | locus YOR316C, strain cot1, stronger effect = lower value 1.02 | locus YPL051W, strain arl3, stronger effect = lower value 1 | locus YPL055C, strain LGE1, stronger effect = lower value 1.02 | locus YPL078C, strain atp4, stronger effect = lower value 1.01 | locus YPL106C, strain sse1, stronger effect = lower value 0.979 | locus YPL240C, strain hsp82, stronger effect = lower value 0.993 | locus YPL241C, strain CIN2, stronger effect = lower value 1.02 | locus YPL256C, strain CLN2, stronger effect = lower value 1.04 | locus YPR119W, strain clb2, stronger effect = lower value 1 | locus YPR141C, strain kar3, stronger effect = lower value 1.01 | locus YPR163C, strain tif3, stronger effect = lower value 1.01 | locus YPR167C, strain met16, stronger effect = lower value 1 | strain wtn01, stronger effect = lower value 1
